# Reference: PMC7862700, “An all-to-all approach to the identification of sequence-specific readers for epigenetic DNA modifications on cytosine”
# Assays:
# Assay in all cases: DAPPL (digital affinity profiling via proximity ligation, sequencing); 10 mM Tris-HCl pH 7.5, 50 mM NaCl, 1 mM DTT, 4% glycerol, room temperature, 30 min; GST-TFs on glutathione beads, 16-mer random dsDNA library, 0.1% formaldehyde crosslink after washing; high values mean tight binding
# FLI1 = biological target: T1, FLI1 (Homo sapiens, UniProt Q01543 1-452); settings: protein: recombinant; tags: N-terminal GST; dsDNA, one strand shown
# T1 sequence: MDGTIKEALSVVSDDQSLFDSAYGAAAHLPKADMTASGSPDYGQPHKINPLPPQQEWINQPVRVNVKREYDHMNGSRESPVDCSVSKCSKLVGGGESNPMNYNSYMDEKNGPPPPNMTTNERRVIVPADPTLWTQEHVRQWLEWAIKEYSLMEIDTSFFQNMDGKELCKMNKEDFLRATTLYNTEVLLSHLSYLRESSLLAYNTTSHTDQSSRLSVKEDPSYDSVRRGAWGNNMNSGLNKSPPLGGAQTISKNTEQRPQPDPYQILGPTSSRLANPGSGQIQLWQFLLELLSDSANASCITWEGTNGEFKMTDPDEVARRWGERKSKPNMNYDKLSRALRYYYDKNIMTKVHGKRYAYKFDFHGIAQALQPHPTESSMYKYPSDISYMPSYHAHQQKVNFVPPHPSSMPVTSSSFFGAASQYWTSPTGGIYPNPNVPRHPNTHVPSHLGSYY
# Summary of the method: (§1)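 Human transcription factors were made in yeast as GST fusions, captured on glutathione beads and barcoded with DNA. With a tag-only sample included, the pool was incubated with 200 nmole of a random double-stranded 16-mer DNA library in Tris/NaCl/DTT/glycerol buffer at room temperature for 30 min, then crosslinked with 0.1% formaldehyde after washing, ligated by proximity, amplified and sequenced. For binding signal, each hexamer's read frequency for a factor is divided by its frequency for the tag-only sample.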
# ELK1 = biological target: T2, ELK1 (Homo sapiens, UniProt P19419 1-428); settings: protein: recombinant; tags: N-terminal GST; dsDNA, one strand shown
# T2 sequence: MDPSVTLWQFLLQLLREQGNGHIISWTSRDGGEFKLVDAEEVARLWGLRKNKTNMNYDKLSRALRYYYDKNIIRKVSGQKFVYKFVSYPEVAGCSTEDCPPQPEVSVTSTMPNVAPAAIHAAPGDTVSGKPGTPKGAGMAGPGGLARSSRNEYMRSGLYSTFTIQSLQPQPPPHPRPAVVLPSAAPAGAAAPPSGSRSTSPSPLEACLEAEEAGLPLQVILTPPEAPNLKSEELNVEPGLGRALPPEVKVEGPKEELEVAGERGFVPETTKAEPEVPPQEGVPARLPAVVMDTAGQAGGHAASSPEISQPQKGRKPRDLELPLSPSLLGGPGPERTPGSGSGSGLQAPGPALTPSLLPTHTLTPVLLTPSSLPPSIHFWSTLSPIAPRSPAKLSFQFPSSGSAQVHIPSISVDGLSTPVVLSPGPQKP
# Summary of the method: as §1
# GABPA = biological target: T3, GABPA (Homo sapiens, UniProt Q06546 1-454); settings: protein: recombinant; tags: N-terminal GST; dsDNA, one strand shown
# T3 sequence: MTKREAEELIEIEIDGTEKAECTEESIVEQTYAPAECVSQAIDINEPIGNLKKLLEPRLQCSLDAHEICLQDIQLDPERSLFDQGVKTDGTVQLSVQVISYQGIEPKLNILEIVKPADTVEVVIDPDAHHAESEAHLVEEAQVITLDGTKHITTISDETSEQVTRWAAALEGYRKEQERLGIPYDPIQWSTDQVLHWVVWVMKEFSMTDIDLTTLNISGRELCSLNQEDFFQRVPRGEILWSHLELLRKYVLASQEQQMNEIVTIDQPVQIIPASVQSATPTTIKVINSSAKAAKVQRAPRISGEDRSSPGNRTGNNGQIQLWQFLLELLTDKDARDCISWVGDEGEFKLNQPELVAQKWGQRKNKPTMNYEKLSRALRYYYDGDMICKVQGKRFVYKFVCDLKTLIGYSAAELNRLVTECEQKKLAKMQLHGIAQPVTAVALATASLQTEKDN
# Summary of the method: as §1
# ERG = biological target: T4, ERG (Homo sapiens, UniProt P11308 1-479); settings: protein: recombinant; tags: N-terminal GST; dsDNA, one strand shown
# T4 sequence: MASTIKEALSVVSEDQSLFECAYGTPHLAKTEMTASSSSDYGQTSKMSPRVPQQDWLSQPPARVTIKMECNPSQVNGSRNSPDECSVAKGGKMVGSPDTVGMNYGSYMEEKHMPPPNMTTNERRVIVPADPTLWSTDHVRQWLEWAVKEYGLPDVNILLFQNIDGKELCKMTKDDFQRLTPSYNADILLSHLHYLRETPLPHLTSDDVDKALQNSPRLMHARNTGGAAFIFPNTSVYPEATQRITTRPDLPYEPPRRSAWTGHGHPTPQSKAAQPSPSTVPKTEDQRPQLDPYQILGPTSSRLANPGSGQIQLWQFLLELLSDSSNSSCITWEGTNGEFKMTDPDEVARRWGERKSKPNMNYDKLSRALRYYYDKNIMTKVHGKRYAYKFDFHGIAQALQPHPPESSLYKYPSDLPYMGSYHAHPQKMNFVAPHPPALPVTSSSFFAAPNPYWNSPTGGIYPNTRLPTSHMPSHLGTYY
# Summary of the method: as §1
# ELF1 = ELF1 (Homo sapiens, UniProt P32519 1-619); settings: protein: recombinant; tags: N-terminal GST; dsDNA, one strand shown
# Summary of the method: as §1
# EHF = biological target: T5, EHF (Homo sapiens, UniProt Q9NZC4 1-300); settings: protein: recombinant; tags: N-terminal GST; dsDNA, one strand shown
# T5 sequence: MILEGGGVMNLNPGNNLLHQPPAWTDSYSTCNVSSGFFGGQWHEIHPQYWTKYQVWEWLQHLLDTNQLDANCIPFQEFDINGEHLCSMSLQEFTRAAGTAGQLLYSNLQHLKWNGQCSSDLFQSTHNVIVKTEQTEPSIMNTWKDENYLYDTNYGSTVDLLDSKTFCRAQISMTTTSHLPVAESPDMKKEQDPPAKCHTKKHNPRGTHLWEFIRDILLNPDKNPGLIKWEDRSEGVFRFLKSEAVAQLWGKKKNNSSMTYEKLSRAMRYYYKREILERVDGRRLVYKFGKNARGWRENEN
# Summary of the method: as §1
# SPI1 = SPI1 (Homo sapiens, UniProt P17947 1-270); settings: protein: recombinant; tags: N-terminal GST; dsDNA, one strand shown
# Summary of the method: as §1
# SPIB = SPIB (Homo sapiens, UniProt Q01892 1-262); settings: protein: recombinant; tags: N-terminal GST; dsDNA, one strand shown
# Summary of the method: as §1
# ELK3 = biological target: T6, ELK3 (Homo sapiens, UniProt P41970 1-407); settings: protein: recombinant; tags: N-terminal GST; dsDNA, one strand shown
# T6 sequence: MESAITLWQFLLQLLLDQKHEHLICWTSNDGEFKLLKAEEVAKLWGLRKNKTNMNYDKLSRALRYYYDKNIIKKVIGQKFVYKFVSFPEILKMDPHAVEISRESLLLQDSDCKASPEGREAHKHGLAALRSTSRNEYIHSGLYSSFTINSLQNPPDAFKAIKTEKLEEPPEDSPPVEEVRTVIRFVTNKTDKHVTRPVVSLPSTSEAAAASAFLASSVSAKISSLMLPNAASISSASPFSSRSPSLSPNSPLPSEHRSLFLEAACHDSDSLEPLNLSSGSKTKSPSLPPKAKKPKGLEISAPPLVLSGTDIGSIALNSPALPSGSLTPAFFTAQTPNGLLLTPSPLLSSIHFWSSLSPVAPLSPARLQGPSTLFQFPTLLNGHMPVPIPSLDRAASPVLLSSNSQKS
# Summary of the method: as §1
# FEV = biological target: T7, FEV (Homo sapiens, UniProt Q99581 1-238); settings: protein: recombinant; tags: N-terminal GST; dsDNA, one strand shown
# T7 sequence: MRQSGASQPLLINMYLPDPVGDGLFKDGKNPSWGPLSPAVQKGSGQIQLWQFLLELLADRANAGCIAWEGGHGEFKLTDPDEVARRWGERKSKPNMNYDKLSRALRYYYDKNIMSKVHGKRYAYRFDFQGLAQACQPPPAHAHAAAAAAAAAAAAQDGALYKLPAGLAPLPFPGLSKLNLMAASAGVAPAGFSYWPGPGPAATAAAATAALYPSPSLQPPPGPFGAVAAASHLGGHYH
# Summary of the method: as §1
# ETV5 = ETV5 (Homo sapiens, UniProt P41161 1-510); settings: protein: recombinant; tags: N-terminal GST; dsDNA, one strand shown
# Summary of the method: as §1
# HSF1 = HSF1 (Homo sapiens, UniProt Q00613 1-529); settings: protein: recombinant; tags: N-terminal GST; chain copies: 3; dsDNA, one strand shown
# Summary of the method: as §1
# SPIC = biological target: T8, SPIC (Homo sapiens, UniProt Q8N5J4 1-248); settings: protein: recombinant; tags: N-terminal GST; dsDNA, one strand shown
# T8 sequence: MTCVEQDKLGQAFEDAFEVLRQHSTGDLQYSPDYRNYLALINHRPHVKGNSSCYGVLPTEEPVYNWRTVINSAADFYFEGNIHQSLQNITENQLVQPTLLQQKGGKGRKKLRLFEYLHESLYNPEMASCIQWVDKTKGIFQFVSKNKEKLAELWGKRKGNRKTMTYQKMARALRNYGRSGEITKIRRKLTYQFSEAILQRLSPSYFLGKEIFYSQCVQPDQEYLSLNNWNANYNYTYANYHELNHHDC
# Summary of the method: as §1
# ELF4 = ELF4 (Homo sapiens, UniProt Q99607 1-663); settings: protein: recombinant; tags: N-terminal GST; dsDNA, one strand shown
# Summary of the method: as §1
# ELK4 = biological target: T9, ELK4 (Homo sapiens, UniProt P28324-2 1-405); settings: protein: recombinant; tags: N-terminal GST; dsDNA, one strand shown
# T9 sequence: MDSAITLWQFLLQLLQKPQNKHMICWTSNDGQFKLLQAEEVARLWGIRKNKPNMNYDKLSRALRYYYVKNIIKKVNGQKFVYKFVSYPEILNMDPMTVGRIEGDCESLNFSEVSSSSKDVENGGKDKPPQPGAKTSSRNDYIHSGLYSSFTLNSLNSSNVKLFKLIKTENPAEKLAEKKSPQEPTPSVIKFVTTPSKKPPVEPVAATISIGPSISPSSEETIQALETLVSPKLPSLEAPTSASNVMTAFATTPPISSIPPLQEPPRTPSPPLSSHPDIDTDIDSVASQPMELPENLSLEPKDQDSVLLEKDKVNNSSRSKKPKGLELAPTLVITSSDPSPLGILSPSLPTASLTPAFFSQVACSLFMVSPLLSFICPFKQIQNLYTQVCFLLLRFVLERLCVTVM
# Summary of the method: as §1
# ETV2 = biological target: T10, ETV2 (Homo sapiens, UniProt O00321 1-342); settings: protein: recombinant; tags: N-terminal GST; dsDNA, one strand shown
# T10 sequence: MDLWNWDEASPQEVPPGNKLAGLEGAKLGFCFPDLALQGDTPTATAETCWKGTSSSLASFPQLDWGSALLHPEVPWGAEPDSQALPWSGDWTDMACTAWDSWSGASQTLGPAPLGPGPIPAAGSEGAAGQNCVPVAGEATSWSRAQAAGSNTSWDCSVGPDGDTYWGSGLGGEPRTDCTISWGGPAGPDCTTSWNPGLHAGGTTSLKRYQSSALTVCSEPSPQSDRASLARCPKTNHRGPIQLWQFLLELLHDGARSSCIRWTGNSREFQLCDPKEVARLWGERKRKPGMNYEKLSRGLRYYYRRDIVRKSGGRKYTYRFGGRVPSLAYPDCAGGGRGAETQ
# Summary of the method: as §1
# ELF3 = biological target: T11, ELF3 (Homo sapiens, UniProt P78545 1-371); settings: protein: recombinant; tags: N-terminal GST; dsDNA, one strand shown
# T11 sequence: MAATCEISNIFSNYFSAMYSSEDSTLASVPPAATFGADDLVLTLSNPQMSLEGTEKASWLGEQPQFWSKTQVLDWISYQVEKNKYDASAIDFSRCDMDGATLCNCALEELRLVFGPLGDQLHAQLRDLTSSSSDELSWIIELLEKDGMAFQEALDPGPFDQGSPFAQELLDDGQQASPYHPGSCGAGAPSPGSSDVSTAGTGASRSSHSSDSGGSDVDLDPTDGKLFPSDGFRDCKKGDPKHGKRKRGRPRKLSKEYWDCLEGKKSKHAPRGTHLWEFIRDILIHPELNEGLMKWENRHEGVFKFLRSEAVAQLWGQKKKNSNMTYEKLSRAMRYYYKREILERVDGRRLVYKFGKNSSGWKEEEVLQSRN
# Summary of the method: as §1
# CRX = CRX (Homo sapiens, UniProt O43186 1-299); settings: protein: recombinant; tags: N-terminal GST; dsDNA, one strand shown
# Summary of the method: as §1
# ETV1 = ETV1 (Homo sapiens, UniProt P50549 1-477); settings: protein: recombinant; tags: N-terminal GST; dsDNA, one strand shown
# Summary of the method: as §1
# Chain of CRX (O43186 whole entry): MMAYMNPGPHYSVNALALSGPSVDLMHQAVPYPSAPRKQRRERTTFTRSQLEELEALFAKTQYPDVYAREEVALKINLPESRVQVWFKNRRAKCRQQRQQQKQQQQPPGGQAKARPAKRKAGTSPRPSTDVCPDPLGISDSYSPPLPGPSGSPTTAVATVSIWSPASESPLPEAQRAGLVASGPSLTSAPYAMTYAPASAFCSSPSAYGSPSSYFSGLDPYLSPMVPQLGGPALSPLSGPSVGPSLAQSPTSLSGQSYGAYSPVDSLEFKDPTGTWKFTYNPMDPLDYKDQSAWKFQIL
# Chain of ETV5 (P41161 whole entry): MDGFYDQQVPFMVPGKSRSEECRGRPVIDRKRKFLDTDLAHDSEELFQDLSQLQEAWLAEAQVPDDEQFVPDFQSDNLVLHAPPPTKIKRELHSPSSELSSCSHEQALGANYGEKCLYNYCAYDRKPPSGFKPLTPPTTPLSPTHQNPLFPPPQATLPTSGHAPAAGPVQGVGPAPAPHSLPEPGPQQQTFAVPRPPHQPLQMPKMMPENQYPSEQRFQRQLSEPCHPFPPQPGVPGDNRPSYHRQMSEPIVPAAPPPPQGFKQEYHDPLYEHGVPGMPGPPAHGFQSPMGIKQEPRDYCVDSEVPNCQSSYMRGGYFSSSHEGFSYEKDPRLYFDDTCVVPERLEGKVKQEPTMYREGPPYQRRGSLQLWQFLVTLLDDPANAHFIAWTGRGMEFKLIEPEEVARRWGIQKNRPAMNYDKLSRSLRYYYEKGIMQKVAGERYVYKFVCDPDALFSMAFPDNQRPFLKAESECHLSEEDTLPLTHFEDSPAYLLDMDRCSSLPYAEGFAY
# Chain of ELF4 (Q99607 whole entry): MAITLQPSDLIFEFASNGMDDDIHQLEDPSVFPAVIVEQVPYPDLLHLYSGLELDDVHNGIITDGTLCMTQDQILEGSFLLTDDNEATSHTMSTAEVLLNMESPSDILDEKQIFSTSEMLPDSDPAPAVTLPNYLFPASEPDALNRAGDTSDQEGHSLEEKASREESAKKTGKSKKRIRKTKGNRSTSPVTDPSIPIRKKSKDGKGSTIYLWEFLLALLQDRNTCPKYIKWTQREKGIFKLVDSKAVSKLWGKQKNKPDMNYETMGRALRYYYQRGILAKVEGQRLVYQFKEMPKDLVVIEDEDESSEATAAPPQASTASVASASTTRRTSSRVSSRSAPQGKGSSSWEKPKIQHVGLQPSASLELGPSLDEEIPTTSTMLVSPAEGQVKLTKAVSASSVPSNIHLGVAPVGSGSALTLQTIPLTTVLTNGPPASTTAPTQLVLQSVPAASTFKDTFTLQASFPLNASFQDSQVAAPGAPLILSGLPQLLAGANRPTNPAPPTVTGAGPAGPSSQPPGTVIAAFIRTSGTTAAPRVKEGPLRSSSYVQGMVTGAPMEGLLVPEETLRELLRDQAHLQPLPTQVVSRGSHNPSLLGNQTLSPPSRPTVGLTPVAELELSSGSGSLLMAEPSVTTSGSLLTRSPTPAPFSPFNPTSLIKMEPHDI
# Chain of ELF1 (P32519 whole entry): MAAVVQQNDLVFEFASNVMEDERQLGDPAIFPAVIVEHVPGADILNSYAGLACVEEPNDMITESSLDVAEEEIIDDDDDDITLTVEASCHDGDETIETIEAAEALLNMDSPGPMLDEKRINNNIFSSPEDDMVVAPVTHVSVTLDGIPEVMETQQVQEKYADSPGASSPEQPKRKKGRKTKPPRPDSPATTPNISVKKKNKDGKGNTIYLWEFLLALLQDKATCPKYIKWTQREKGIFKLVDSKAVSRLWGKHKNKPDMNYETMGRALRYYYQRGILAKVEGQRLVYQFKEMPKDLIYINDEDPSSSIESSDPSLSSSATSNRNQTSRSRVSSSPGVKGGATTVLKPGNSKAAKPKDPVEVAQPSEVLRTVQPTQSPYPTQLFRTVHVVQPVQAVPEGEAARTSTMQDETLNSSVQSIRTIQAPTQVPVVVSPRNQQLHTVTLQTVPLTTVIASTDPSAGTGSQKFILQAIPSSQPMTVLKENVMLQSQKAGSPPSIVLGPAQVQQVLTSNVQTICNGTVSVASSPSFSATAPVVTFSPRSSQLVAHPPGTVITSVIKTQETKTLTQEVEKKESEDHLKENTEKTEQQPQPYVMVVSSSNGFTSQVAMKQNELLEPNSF
# Chain of HSF1 (Q00613 whole entry): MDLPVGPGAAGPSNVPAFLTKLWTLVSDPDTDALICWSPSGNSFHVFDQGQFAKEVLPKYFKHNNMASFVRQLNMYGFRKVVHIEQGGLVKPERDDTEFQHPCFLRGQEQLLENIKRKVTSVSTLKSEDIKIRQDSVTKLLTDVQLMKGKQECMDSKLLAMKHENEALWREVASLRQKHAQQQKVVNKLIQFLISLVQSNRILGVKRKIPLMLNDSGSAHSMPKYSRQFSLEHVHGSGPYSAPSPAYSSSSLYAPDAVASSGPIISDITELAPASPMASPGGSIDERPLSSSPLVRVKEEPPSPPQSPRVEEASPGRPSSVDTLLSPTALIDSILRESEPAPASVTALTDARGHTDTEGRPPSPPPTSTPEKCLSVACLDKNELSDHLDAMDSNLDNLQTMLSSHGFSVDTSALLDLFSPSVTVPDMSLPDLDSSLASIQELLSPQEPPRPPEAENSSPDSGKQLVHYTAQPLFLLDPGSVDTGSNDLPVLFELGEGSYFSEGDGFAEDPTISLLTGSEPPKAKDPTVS
# Chain of ETV1 (P50549 whole entry): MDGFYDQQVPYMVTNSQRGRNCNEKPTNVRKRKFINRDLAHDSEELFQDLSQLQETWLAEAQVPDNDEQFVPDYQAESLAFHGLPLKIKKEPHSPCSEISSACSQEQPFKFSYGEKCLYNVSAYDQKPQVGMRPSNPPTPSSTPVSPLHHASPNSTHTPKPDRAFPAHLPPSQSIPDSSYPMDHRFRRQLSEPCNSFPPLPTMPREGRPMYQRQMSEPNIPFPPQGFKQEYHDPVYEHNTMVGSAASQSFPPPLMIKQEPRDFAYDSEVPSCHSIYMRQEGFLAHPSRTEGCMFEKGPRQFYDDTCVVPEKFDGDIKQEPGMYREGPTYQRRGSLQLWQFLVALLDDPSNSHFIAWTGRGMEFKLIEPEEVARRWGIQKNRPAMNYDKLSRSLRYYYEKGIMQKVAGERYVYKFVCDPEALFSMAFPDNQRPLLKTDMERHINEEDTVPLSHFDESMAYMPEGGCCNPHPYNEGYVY
# Chain of SPIB (Q01892 whole entry): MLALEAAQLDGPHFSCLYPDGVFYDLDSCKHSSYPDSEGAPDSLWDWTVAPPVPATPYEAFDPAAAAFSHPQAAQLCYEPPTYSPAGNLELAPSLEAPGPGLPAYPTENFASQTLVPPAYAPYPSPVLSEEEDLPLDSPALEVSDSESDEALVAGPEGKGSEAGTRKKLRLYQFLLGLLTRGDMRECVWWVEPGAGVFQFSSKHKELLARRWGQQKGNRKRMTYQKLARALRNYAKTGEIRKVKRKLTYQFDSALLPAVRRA
sequence,measurement,setting,value
CGCTTA,binding signal,FLI1,"1.32 fold enrichment (6-mer frequency, TF over GST control)"
same,binding signal,ELK1,"1.26 fold enrichment (6-mer frequency, TF over GST control)"
same,binding signal,GABPA,"1.17 fold enrichment (6-mer frequency, TF over GST control)"
same,binding signal,ERG,"1.15 fold enrichment (6-mer frequency, TF over GST control)"
same,binding signal,ELF1,"1.32 fold enrichment (6-mer frequency, TF over GST control)"
same,binding signal,EHF,"1.18 fold enrichment (6-mer frequency, TF over GST control)"
same,binding signal,SPI1,"1.24 fold enrichment (6-mer frequency, TF over GST control)"
same,binding signal,SPIB,"1.41 fold enrichment (6-mer frequency, TF over GST control)"
same,binding signal,ELK3,"1.15 fold enrichment (6-mer frequency, TF over GST control)"
same,binding signal,FEV,"1.2 fold enrichment (6-mer frequency, TF over GST control)"
same,binding signal,ETV5,"1.29 fold enrichment (6-mer frequency, TF over GST control)"
same,binding signal,HSF1,"1.53 fold enrichment (6-mer frequency, TF over GST control)"
same,binding signal,SPIC,"1.22 fold enrichment (6-mer frequency, TF over GST control)"
same,binding signal,ELF4,"1.29 fold enrichment (6-mer frequency, TF over GST control)"
same,binding signal,ELK4,"1.32 fold enrichment (6-mer frequency, TF over GST control)"
same,binding signal,ETV2,"1.1 fold enrichment (6-mer frequency, TF over GST control)"
same,binding signal,ELF3,"1.29 fold enrichment (6-mer frequency, TF over GST control)"
same,binding signal,CRX,"2.11 fold enrichment (6-mer frequency, TF over GST control)"
same,binding signal,ETV1,"1.24 fold enrichment (6-mer frequency, TF over GST control)"
